The supplement of paper PMC10681739
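Note: Full-length recombinant human ETS1 or RUNX1 bound to double-stranded 36-bp genomic probes on microarrays, detected by protein-specific primary antibody and Alexa488 secondary, spot fluorescence as median of four replicate spots.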

What follows are sequences tested against RUNX1 (UniProt Q01196) (assay: RUNX1 binding intensity (PBM fluorescence) in presence of ETS1, normalised to RUNX1-only experiment (arbitrary fluorescence units); higher = stronger binding). Settings: RUNX1 concentration 2 nM; ETS1 concentration 25 nM.
Sequence of RUNX1 (Q01196 whole entry): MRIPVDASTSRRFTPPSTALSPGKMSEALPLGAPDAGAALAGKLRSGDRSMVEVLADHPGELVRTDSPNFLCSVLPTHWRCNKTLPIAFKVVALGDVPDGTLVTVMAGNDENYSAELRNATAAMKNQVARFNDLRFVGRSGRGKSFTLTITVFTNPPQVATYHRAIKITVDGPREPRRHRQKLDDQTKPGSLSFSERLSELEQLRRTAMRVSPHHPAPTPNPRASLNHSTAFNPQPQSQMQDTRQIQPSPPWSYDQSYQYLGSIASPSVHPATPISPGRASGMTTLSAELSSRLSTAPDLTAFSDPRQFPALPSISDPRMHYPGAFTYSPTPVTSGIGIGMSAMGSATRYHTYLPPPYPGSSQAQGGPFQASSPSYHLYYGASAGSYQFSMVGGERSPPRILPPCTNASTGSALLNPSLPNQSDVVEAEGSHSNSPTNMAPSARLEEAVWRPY
Protocol: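 Cooperative gcPBM on 36-bp genomic probes with neighbouring ETS1 and RUNX1 sites. Recombinant human RUNX1 (2 nM) was incubated alone or with ETS1 (25 nM) and detected with anti-RUNX1 antibody plus Alexa488 secondary. Values are medians over 4 replicate spots; the RUNX1+ETS1 data were normalised to the RUNX1-only data. The probes sit in constant array flanks that are not printed.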
TGCATGCAACAGGAAGTGGGGTGTGGTTTGTTCTGG showed an RUNX1 binding intensity of 1890. GATCCCCCTCCTCCATCCTGTGGCTTCGGGTTGCCG was tested, and the RUNX1 binding intensity was 1150. Sequence GGCAGCAAGAAAGGAAATAGTGTGGTTGGGTGGAGA has an RUNX1 binding intensity of 1010. For GAGTCGCTTCCGCTCCCGCCCCGCTCTGTGGCGTAG, the RUNX1 binding intensity was 1980. GCACTCGGATGTTGGCCGTAGTTGTGGTTATAGTTG gave an RUNX1 binding intensity of 1110. TGGATGGCAAGCAACGGAAACCGCAAACAGGGCTGT showed an RUNX1 binding intensity of 26600. With GACTGGACAACTTCCTGGTGGAAAACCGCGACTCTT the RUNX1 binding intensity was 2340. TGCCACCTGCTTCCTGCCTGTGTAGCCACAAGGGAC gave an RUNX1 binding intensity of 1600. Work on AGCTTTCCTTTTCCGGTTGCGGCGCCGCGCGTTGAT yielded an RUNX1 binding intensity of 2340. With ACAGAGAAGCTTCCTATTGTGGGATTCACCACCACC the RUNX1 binding intensity was 942. For GGTGGCAACATCCTGGGGAGGGGAACCCACAGGGGA, the RUNX1 binding intensity was 1100. GGACGCCGCCGGAAGCGCGACCCGCACTCCCGGTAG gave an RUNX1 binding intensity of 1260. In the case of GAGGGGAGGATGTCTGAGCTTTTAATTGTGGTTTCA, the RUNX1 binding intensity is reported as 943. For AACGACAAACCGGAAGTATGGTTTGCCGCCTGAAGC, the RUNX1 binding intensity was 1620. Work on CGGCCTCTTCCGGTCACCTGGCCCGTCGCGGTCCCG yielded an RUNX1 binding intensity of 2290. Work on GGGTCCTTCCGGGTTTTGTGTCGAATCTGCGGCGGC yielded an RUNX1 binding intensity of 1720. GCACACCGGAACTCACACCTGAAACCACAGAACCAA showed an RUNX1 binding intensity of 5220. In the case of CCTGGGCAAGGCCGGATGCCTGTGGCTTCCAGGCTG, the RUNX1 binding intensity is reported as 1060. In the case of GTTGGGAGGCGCACATCCGGCGGTTACCCGGTGCTT, the RUNX1 binding intensity is reported as 1560.
